This is an account of results in PubChem BioAssay (EPA / NIEHS).

Results filed as inconclusive are left out. Calls of active or inactive are those of the source. How the source made its calls, unless noted: active means hit-call score of the fitted dose curve at least 0.9, where 1 is the maximum; inconclusive means response in the unintended direction; inactive means score below 0.9.

Assay [1] in a line: BSK_3C_VCAM1: BioMAP Diversity Plus: 3C Assay for Vascular cell adhesion molecule 1 (VCAM1) Biomarker Activity (AID 2282999; active means hit-call score of the fitted dose curve at least 0.9, where 1 is the maximum; inactive means score below 0.9). The following applies: BioMAP 3C HUVEC, VCAM1 ELISA, cytokine-stimulated; actives raise or lower the signal. The method, boiled down:
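Human umbilical vein endothelial cells (3C system), biomarker read by ELISA 24 h after dosing; bidirectional fit against DMSO baseline. Cytotoxicity tracked by SRB total-protein staining in parallel cultures at biomarker time.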

A short description of assay [2]: BSK_4H_Eotaxin3: BioMAP Diversity Plus: 4H Assay for Eotaxin 3 Biomarker Activity (AID 2283000; active means hit-call score of the fitted dose curve at least 0.9, where 1 is the maximum; inactive means score below 0.9;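 further: CCL26 protein level quantified by ELISA in parallel with SRB cytotoxicity check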). As to conditions: primary human endothelial cells (HUVEC); actives raise or lower the signal. The method, boiled down: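 Human umbilical vein endothelial cells (BSK_4H system) dosed with test chemical; Eotaxin-3 (CCL26) measured by ELISA 24 h after dosing. Bidirectional curve fitting relative to DMSO negative control as baseline.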

For assay [3], the target named is human Peroxisome Proliferator-activated Receptor alpha (PPARa), PPARA (gene 5465) (UniProt Q07869). Briefly: ATG_PPARa_TRANS: Attagene TRANS-FACTORIAL HepG2 Assay for human Peroxisome Proliferator-activated Receptor alpha (PPARa) (AID 2283001). The procedure, abridged:
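HepG2 cells transiently transfected with multiplexed GAL4-UAS reporters driven by exogenous chimeric NR-Gal4 proteins; reporter mRNA measured after 24 h dosing. Read-out by RT-PCR, 6-FAM labelling, HpaI digestion and capillary electrophoresis; gain of signal versus DMSO.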

Assay [4] deals with human Peroxisome Proliferator-activated Receptor delta (PPARd), PPARD (gene 5467) (UniProt Q03181). Briefly: ATG_PPARd_TRANS: Attagene TRANS-FACTORIAL HepG2 Assay for human Peroxisome Proliferator-activated Receptor delta (PPARd) (AID 2283002). The procedure, abridged:
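Fluorescence from capillary electrophoresis of labelled RT-PCR reporter fragments gives the signal; DMSO sets baseline. Cells: HepG2 transiently carrying GAL4-UAS reporter units plus chimeric nuclear receptor-Gal4 proteins, exposed to chemicals for 24 h.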

Read-out in assay [5]: Intercellular Adhesion Molecule 1 (ICAM1), ICAM1 (gene 3383)
Briefly: BSK_3C_ICAM1: BioMAP Diversity Plus: 3C Assay for Intercellular Adhesion Molecule 1 (ICAM1) Biomarker Activity (AID 2283003; active means hit-call score of the fitted dose curve at least 0.9, where 1 is the maximum; inactive means score below 0.9). As to conditions: primary human endothelial cells (HUVEC); actives raise or lower the signal. The method, boiled down:
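ICAM-1 levels measured by ELISA after HUVEC cultures in the 3C system had been dosed for 24 h. Gain or loss of signal relative to DMSO was fitted in both directions.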

The target of assay [6] is human Retinoic Acid Receptor beta (RARb), RARB (gene 5915) (UniProt P10826). The experiment in a line: ATG_RARb_TRANS: Attagene TRANS-FACTORIAL HepG2 Assay for human Retinoic Acid Receptor beta (AID 2283004). The procedure, abridged:
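Induction of reporter mRNA from a chimeric RARb-Gal4 construct was measured by RT-PCR, FAM labelling, HpaI digestion and capillary electrophoresis. Measurements followed 24 h compound treatment of transiently transfected human HepG2 liver cells, with DMSO as baseline.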

The target in assay [7] is Retinoic acid receptor alpha (Homo sapiens) (UniProt P10276). Briefly: ATG_RARa_TRANS: Attagene TRANS-FACTORIAL HepG2 Assay for human Retinoic Acid Receptor alpha (RARa) (AID 2283005). The method, boiled down: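 HepG2 transiently transfected with multiplex GAL4-UAS reporter units including a human RARa–GAL4 chimera; 24 h compound exposure. Reporter mRNA quantified by RT-PCR, 6-FAM labeling and capillary electrophoresis; gain of signal versus DMSO.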

Assay [8] can be described thus: BSK_3C_Proliferation: Cell Proliferation Assessment in the BioMAP Diversity Plus: 3C Assay (AID 2283006; active means hit-call score of the fitted dose curve at least 0.9, where 1 is the maximum; inactive means score below 0.9;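 on AC50: potency may reflect either rise or fall in cell number versus DMSO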). As to conditions: primary human endothelial cells (HUVEC). The method, boiled down: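 Read-out is total protein by SRB absorbance at 560 nm, taken as a proxy for relative cell number. Primary human umbilical vein endothelium cultured below confluence was dosed for 48 h, TCA-fixed and SRB-stained; curves were fitted bidirectionally versus DMSO.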

Assay [9] has as its target Peroxisome proliferator-activated receptor gamma (Homo sapiens) (UniProt P37231). The experiment in a line: ATG_PPARg_TRANS: Attagene TRANS-FACTORIAL HepG2 Assay for human Peroxisome Proliferator-activated Receptor-gamma (PPARg) (AID 2283007). The procedure, abridged: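 Multiplexed reporter transcription units in HepG2, 24 h dosing, reporter transcripts quantified by fluorescent RT-PCR and capillary electrophoresis. Increase over DMSO scored.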

In assay [10] the target is Nuclear receptor subfamily 1 group I member 2 (Homo sapiens) (UniProt O75469). Briefly: ATG_PXR_TRANS: Attagene TRANS-FACTORIAL HepG2 Assay for human Pregnane X Receptor (PXR) (AID 2283008). The method, boiled down: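 Read-out is fluorescence of labelled reporter cDNA fragments separated by capillary electrophoresis after RT-PCR and HpaI digestion. Source: HepG2 cells carrying PXR-GAL4/UAS reporter constructs, treated 24 h; activity fitted upward relative to DMSO.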

In assay [11] the target is human Retinoic Acid Receptor gamma (RARg), RARG (gene 5916) (UniProt P13631). Briefly: ATG_RARg_TRANS: Attagene TRANS-FACTORIAL HepG2 Assay for human Retinoic Acid Receptor gamma (RARg) (AID 2283009). The procedure, abridged: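 Transient transfection of HepG2 with multi-reporter constructs, then 24 h chemical treatment. Total RNA isolated, reverse-transcribed, PCR-amplified, fluorescently labelled and resolved by capillary electrophoresis; activity scored as mRNA induction versus DMSO.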

The target of assay [12] is human RAR-related Orphan Receptor gamma (RORg), RORC (gene 6097) (UniProt P51449). The experiment in a line: ATG_RORg_TRANS: Attagene TRANS-FACTORIAL HepG2 Assay for human RAR-related Orphan Receptor gamma (RORg) (AID 2283011). The procedure, abridged: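 Reporter transcripts from a transfected RORg-GAL4 chimera in HepG2 cells were quantified 24 h after dosing by RT-PCR, 6-FAM labelling, HpaI digestion and capillary electrophoresis; increases over DMSO baseline were fitted.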

The target in assay [13] is human Retinoid X Receptor beta (RXRb), RXRB (gene 6257) (UniProt P28702). Briefly: ATG_RXRb_TRANS: Attagene TRANS-FACTORIAL HepG2 Assay for human Retinoid X Receptor beta (RXRb) (AID 2283013). The procedure, abridged:
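Transfect HepG2 with GAL4-UAS multi-reporter constructs (chimeric NR-Gal4, TRANS format); dose compound 24 h; isolate RNA, RT-PCR, FAM primer extension, HpaI digest; quantify by capillary electrophoresis; positive direction vs DMSO.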

In assay [14] the target is human Thyroid Receptor alpha (THRa1), THRA (gene 7067) (UniProt P10827). The experiment in a line: ATG_THRa1_TRANS: Attagene TRANS-FACTORIAL HepG2 Assay for human Thyroid Receptor alpha (THRa1) (AID 2283014). The procedure, abridged:
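Transcripts from GAL4-UAS-driven reporters, measured after 24 h compound exposure by RT-PCR plus capillary electrophoresis of 6-FAM-labeled fragments, were fitted for gain of signal relative to DMSO. Cells: transiently transfected HepG2 expressing NR-Gal4 chimeras.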

Read-out in assay [15]: E-selectin (Homo sapiens) (UniProt P16581)
Briefly: BSK_3C_Eselectin: BioMAP Diversity Plus: 3C Assay for Eselectin Biomarker Activity (AID 2283015; active means hit-call score of the fitted dose curve at least 0.9, where 1 is the maximum; inactive means score below 0.9;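 further: cell surface E-selectin protein quantified by ELISA 24 h after dosing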). As to conditions: primary human endothelial cells (HUVEC); actives raise or lower the signal. The procedure, abridged:
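E-selectin ELISA readout, fitted bidirectionally relative to DMSO, taken 24 h post-dosing in HUVEC cultures of the 3C system. Overt cytotoxicity tracked with sulforhodamine B staining of parallel wells.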

Read-out in assay [16]: Interleukin-1 alpha (IL1a), IL1A (gene 3552)
Briefly: BSK_BE3C_IL1a: BioMAP Diversity Plus: BE3C Assay for Interleukin-1 alpha (IL1a) Biomarker Activity (AID 2283016; active means hit-call score of the fitted dose curve at least 0.9, where 1 is the maximum; inactive means score below 0.9). The following applies: primary human bronchial epithelial cells; actives raise or lower the signal. The method, boiled down:
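BE3C primary human bronchial epithelium; cpd 24 h; IL-1a by ELISA; bidirectional fit vs DMSO; parallel SRB (0.1% SRB, 10% TCA fix, 560 nm) for cytotoxicity.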

Read-out in assay [17]: Monocyte Chemoattractant Protein-1 (MCP1), CCL2 (gene 6347)
Briefly: BSK_4H_MCP1: BioMAP Diversity Plus: 4H Assay for Monocyte Chemoattractant Protein-1 (MCP1) Biomarker Activity (AID 2283018; active means hit-call score of the fitted dose curve at least 0.9, where 1 is the maximum; inactive means score below 0.9). The following applies: primary human endothelial cells (HUVEC); actives raise or lower the signal. The method, boiled down:
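ELISA read-out of MCP-1 from human vascular endothelial primary cells taken at 24 hours after compound exposure. Activity was fitted in both directions relative to DMSO, which served as negative control.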

Assay [18] deals with human RAR-related Orphan Receptor beta (RORb), RORB (gene 6096) (UniProt Q92753). The experiment in a line: ATG_RORb_TRANS: Attagene TRANS-FACTORIAL HepG2 Assay for human RAR-related Orphan Receptor beta (RORb) (AID 2283010). The method, boiled down: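 Readout is reporter-gene mRNA induction, detected as fluorescence after RT-PCR and capillary electrophoresis, fitted for gain of signal against DMSO controls. Transiently transfected HepG2 liver cells carrying GAL4-UAS reporter constructs were treated for 24 hours.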

Read-out in assay [19]: Monocyte Chemoattractant Protein-1 (MCP1), CCL2 (gene 6347)
The experiment in a line: BSK_3C_MCP1: BioMAP Diversity Plus: 3C Assay for Monocyte Chemoattractant Protein-1 (MCP1) Biomarker Activity (AID 2283017; active means hit-call score of the fitted dose curve at least 0.9, where 1 is the maximum; inactive means score below 0.9). As to conditions: primary human endothelial cells (HUVEC); actives raise or lower the signal. The procedure, abridged:
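MCP-1 was measured by ELISA 24 h after dosing in primary HUVEC 3C cultures and fitted in both directions relative to DMSO; cytotoxicity was checked by SRB total-protein staining in parallel wells.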

The target of assay [20] is Retinoic acid receptor RXR-alpha (Homo sapiens) (UniProt P19793). The experiment in a line: ATG_RXRa_TRANS: Attagene TRANS-FACTORIAL HepG2 Assay for human Retinoid X Receptor alpha (RXRa) (AID 2283012). The procedure, abridged: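 Transient transfection of human HepG2 with multiple GAL4-UAS reporter constructs; 24 h compound exposure; total RNA isolated, reverse-transcribed, PCR-amplified, 6-FAM labelled, HpaI-cut, resolved by capillary electrophoresis. Positive-direction fit versus DMSO.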

Chain of E-selectin (Homo sapiens) (P16581 whole entry, looked up): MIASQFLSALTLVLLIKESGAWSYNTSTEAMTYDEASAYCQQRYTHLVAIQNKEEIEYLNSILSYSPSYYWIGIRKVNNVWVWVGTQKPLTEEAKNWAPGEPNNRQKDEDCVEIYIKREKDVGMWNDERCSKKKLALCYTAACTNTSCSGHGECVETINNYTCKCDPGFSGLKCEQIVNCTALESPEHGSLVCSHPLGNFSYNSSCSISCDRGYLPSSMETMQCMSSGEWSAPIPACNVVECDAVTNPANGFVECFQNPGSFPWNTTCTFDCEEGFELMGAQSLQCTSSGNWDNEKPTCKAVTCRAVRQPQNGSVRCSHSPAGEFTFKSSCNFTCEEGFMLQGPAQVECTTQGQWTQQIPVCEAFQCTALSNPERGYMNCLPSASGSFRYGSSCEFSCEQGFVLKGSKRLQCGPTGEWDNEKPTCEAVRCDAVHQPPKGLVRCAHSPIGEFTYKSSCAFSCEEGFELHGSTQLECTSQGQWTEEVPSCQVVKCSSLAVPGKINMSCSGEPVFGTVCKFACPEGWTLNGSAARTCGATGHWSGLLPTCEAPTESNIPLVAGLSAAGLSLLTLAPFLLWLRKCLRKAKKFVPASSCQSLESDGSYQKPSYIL
Chain of Peroxisome proliferator-activated receptor gamma (Homo sapiens) (P37231 whole entry, looked up): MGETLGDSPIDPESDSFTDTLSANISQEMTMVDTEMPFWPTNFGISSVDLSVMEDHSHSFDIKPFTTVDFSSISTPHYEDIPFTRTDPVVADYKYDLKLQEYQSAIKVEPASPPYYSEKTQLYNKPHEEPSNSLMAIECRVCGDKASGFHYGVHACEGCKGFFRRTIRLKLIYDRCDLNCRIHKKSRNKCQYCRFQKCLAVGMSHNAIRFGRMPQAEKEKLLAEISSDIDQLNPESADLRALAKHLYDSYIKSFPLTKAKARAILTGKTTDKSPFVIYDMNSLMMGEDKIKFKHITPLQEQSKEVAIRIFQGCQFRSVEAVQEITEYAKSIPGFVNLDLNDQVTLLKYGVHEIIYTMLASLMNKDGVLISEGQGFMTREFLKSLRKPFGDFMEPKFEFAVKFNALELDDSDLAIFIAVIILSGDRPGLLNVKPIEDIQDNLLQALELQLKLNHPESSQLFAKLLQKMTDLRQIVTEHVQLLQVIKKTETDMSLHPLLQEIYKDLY
Chain of human Thyroid Receptor alpha (THRa1), THRA (gene 7067) (P10827 whole entry, looked up, the tested form may be a part): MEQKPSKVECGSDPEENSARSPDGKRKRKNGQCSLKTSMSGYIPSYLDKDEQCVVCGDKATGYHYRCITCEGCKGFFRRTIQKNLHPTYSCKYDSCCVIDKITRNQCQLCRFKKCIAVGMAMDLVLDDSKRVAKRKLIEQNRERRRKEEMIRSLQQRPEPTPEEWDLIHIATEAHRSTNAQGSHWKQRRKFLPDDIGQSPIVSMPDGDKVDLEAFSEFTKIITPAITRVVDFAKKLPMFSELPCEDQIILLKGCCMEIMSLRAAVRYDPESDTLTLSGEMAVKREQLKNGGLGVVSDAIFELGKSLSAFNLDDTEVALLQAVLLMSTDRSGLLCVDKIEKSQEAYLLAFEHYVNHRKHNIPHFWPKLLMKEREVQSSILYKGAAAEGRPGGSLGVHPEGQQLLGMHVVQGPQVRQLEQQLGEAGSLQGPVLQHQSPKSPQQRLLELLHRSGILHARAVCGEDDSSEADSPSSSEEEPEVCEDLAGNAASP
Chain of human RAR-related Orphan Receptor gamma (RORg), RORC (gene 6097) (P51449 whole entry, looked up, the tested form may be a part): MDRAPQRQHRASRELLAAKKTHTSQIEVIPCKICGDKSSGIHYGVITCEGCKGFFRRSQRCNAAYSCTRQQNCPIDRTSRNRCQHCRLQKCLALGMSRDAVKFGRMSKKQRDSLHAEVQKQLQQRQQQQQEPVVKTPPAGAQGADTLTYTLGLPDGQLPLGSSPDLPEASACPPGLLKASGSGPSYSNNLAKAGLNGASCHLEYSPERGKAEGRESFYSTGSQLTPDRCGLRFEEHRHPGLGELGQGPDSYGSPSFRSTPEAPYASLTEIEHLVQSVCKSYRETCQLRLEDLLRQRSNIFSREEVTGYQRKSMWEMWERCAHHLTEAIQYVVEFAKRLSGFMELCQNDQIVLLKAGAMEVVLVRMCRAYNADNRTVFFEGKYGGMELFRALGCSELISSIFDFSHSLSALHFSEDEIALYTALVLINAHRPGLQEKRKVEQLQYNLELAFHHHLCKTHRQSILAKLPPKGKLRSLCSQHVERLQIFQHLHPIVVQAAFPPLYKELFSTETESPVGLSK
Chain of human Peroxisome Proliferator-activated Receptor alpha (PPARa), PPARA (gene 5465) (Q07869 whole entry, looked up, the tested form may be a part): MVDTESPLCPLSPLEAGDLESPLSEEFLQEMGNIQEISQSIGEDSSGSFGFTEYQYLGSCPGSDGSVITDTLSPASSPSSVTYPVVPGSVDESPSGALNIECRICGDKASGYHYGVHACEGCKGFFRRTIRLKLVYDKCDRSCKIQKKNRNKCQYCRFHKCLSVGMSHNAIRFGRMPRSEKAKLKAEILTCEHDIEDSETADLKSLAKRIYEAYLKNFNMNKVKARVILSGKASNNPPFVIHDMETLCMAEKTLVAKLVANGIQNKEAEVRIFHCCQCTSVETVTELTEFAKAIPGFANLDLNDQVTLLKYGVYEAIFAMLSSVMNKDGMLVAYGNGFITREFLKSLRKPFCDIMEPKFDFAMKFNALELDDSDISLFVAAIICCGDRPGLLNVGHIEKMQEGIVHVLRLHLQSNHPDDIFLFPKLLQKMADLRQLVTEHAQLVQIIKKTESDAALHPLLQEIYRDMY
Chain of human Peroxisome Proliferator-activated Receptor delta (PPARd), PPARD (gene 5467) (Q03181 whole entry, looked up, the tested form may be a part): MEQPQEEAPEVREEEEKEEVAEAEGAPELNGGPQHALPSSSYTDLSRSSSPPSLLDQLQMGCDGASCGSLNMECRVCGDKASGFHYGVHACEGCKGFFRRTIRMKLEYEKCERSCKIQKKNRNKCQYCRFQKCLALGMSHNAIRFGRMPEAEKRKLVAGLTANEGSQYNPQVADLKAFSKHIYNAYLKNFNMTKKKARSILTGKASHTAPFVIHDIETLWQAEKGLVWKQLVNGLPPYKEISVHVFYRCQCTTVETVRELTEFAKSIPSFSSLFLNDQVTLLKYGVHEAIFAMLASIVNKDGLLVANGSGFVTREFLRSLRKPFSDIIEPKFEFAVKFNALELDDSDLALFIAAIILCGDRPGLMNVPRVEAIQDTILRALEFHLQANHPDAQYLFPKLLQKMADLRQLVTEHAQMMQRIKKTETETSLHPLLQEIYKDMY
Chain of human Retinoid X Receptor beta (RXRb), RXRB (gene 6257) (P28702 whole entry, looked up, the tested form may be a part): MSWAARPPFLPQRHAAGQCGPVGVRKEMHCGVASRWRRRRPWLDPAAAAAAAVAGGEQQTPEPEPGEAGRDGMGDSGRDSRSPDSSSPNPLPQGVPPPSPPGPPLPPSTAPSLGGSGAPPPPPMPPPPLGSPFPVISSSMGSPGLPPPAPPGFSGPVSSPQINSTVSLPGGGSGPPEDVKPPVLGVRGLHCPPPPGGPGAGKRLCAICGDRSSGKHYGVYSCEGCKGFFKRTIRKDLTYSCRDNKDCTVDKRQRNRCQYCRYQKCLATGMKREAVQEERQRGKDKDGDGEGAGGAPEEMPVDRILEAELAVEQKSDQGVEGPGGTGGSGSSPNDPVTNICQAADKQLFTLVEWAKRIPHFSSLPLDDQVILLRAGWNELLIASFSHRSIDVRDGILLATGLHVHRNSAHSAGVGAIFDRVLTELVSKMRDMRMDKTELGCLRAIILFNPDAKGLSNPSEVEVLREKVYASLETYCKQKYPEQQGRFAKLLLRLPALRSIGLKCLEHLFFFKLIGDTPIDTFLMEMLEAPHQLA
Chain of Nuclear receptor subfamily 1 group I member 2 (Homo sapiens) (O75469 whole entry, looked up, the tested form may be a part): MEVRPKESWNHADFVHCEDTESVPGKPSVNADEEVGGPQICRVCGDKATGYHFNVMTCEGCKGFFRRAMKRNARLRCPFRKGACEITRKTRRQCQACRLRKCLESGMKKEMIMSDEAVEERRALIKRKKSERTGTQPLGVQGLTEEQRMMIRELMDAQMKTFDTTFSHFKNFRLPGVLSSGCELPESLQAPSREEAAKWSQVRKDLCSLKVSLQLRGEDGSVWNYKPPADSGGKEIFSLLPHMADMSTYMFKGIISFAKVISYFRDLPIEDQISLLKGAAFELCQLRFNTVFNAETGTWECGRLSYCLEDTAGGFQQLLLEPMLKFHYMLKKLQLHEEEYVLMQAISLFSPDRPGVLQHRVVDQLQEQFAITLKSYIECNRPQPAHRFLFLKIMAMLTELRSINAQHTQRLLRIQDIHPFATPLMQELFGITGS
Chain of human RAR-related Orphan Receptor beta (RORb), RORB (gene 6096) (Q92753 whole entry, looked up, the tested form may be a part): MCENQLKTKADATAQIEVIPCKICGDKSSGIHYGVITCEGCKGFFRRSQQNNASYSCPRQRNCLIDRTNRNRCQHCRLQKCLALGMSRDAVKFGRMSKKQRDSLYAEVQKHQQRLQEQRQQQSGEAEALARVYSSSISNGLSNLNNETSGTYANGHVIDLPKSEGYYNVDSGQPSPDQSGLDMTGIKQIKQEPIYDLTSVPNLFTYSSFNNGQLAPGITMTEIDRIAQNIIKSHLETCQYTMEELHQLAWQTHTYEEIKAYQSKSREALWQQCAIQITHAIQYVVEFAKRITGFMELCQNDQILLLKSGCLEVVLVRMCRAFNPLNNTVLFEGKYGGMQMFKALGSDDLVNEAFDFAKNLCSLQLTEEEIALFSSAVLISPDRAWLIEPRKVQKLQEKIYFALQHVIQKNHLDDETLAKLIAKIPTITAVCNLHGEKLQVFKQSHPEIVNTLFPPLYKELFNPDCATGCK
Chain of human Retinoic Acid Receptor beta (RARb), RARB (gene 5915) (P10826 whole entry, looked up, the tested form may be a part): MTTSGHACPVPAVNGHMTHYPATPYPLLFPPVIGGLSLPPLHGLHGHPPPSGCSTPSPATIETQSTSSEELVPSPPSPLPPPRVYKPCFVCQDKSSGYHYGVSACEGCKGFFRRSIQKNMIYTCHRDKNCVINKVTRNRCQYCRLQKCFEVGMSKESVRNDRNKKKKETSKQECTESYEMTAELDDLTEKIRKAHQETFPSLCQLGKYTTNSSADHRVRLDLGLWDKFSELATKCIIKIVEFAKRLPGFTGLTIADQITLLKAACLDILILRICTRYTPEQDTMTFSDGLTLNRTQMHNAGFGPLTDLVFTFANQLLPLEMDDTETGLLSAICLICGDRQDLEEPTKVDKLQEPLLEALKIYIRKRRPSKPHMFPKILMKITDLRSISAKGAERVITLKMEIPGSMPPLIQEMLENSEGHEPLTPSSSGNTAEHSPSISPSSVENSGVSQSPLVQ

Turning to `CCN(CC)c1nc(C)cc(OP(=S)(OC)OC)n1`, the outcome in [1], in [2], in [3], in assay [4], in assay [5] and in assay [6] was inactive. Also, the call in [7], in assay [11], in [12], in assay [14], in assay [15] and in assay [16] was inactive. Also, the outcome in [17] was inactive. For the same molecule, the concentration at half-maximal activity (AC50) (in general, the midpoint of the concentration-response curve, whichever way the signal moves) is 28.7 µM (active) in assay [8], 46.1 µM (active) in [9], 13.8 µM (active) in assay [10] and 33.7 µM (active) in [13].
Take `COP(=S)(OC)SCn1nnc2ccccc2c1=O`: the outcome in [1], in assay [2], in assay [3], in [4], in assay [5] and in assay [6] was inactive. In addition, the outcome in assay [8], in [9], in assay [10], in assay [18], in assay [12] and in assay [13] was inactive. Moreover, the result in [14], in [15], in [16], in [19] and in assay [17] was inactive.
Take `CS(=O)(=O)c1ccc(C(=O)C2C(=O)CCCC2=O)c([N+](=O)[O-])c1`: the outcome in assay [1], in [2], in [3], in [4], in assay [5] and in [8] was inactive. Besides, the outcome in [9], in assay [10], in [12], in assay [20], in assay [13] and in assay [14] was inactive. The outcome in [15], in assay [16], in assay [19] and in [17] was inactive.
For the molecule `Cc1nc(N(C)C)nc(OC(=O)N(C)C)c1C`, the result in assay [1], in [2], in assay [3], in assay [4], in assay [5] and in assay [8] was inactive. Further, the molecule was called inactive in assay [9], in assay [10], in assay [11], in assay [18], in [12] and in assay [20]. For the same molecule, the outcome in assay [14], in assay [15], in assay [16], in assay [19] and in assay [17] was inactive.
